HCT116 PTEN-null: PTEN-deleted cell growth suppression. HCT116 PTEN-null viability, CellTiter-Glo, 60 h; stronger effect = lower value. viability, % at 10 µM. actives 1.2% (n = 140,000). AID 827;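 active means viability at or below a set limit, 4 SD under the median of all tested compounds, cut at about 3.7% in these data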;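 further: PTEN knockout HCT116 line with beta catenin targeted HCT116 as companion control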
bCat KO growth: beta-catenin-lacking colon tumor cell growth suppression; HCT116 beta-catenin knockout viability, CellTiter-Glo, 60 h; stronger effect = lower value; viability, % at 10 µM; actives 1.5% (n = 140,000); AID 818;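 active means viability at or under a set limit, the compound median less 4 SD, cut at about 6% in these data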;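 further: 0% = Hyamine 1622 control at 20 µM and 100% = untreated cell control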
L major viab: Leishmania major promastigote growth inhibition. Leishmania major promastigotes, resazurin fluorescence viability. inhibition, % at 10 µM. actives 9% (n = 200,000); in the data active means inhibition above about 50%;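 further: promastigotes grown with compound for 44 hours at 28 °C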
p97 inhibitor: inhibitors of human p97 ATPase | P55072 | recombinant p97 ATPase, Kinase-Glo ATP luminescence, 3 h | inhibition, % at 8 µM | actives 0.42% (n = 220,000); in the data active means inhibition above about 15%;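 further: 0% = DMSO vehicle and 100% = wells lacking enzyme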
Target sequence (P55072 whole entry, looked up): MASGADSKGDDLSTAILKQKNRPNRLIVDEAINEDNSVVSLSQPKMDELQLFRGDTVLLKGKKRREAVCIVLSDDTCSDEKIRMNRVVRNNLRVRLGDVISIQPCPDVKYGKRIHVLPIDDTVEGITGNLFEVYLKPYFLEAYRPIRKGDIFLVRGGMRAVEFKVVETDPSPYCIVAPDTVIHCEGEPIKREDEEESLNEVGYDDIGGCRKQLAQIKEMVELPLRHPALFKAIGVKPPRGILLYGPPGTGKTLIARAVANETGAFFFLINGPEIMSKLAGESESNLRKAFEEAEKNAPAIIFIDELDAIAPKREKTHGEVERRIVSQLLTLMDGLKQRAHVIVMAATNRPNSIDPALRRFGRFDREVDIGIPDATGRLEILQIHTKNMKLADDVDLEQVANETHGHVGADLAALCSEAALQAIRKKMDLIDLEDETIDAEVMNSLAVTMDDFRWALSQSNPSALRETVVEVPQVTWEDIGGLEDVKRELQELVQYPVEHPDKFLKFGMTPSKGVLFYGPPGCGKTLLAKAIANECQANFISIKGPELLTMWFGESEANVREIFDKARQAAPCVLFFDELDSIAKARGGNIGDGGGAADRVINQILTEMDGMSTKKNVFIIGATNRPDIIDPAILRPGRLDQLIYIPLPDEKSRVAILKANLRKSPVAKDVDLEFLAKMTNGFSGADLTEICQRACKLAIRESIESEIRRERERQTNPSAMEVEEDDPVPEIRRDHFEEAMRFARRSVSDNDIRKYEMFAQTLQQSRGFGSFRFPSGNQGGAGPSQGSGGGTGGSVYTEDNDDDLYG
ROMK mod: human ROMK K+ channel modulation, primary screen. P48048. Tet-inducible ROMK, thallium flux fluorescence; actives lie on both sides. B-score at 10 µM. actives 2% (n = 130,000);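 active means signal ratio slope over the read window, or its plate-corrected B-score, at least 3 SD from the plate mean, either direction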;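 further: B-score of the F/F0 ratio slope over 7 to 12 s after thallium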
Insulin prom inh: TRM-6 insulin promoter activity inhibition; TRM-6 cells (human fetal islet line), insulin promoter-eGFP reporter, imaging; reporter expression induced with tamoxifen; actives 0.9% (n = 130,000); inhibition, % at 2 µM;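 active means inhibition above the mean plus 3 SD, with well images judged a real hit on visual review, cut at about 60% in these data, passing the limit was not always enough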
Starred values were filed as active, the others as inactive; nt = no result given. The list is not random: actives were taken first. Their share in the collection is about 10%.

SMILES	HCT116 PTEN-null	bCat KO growth	L major viab	p97 inhibitor	ROMK mod	Insulin prom inh
O=C(N/N=C/c1cc(Br)ccc1O)c1cccc(N2CCCC2=O)c1	8.7	7.1	99.6*	-7.5	nt	-9.4
C/C=C/c1ccc(OCCN2CCc3ccccc3C2)c(OC)c1	73.9	74.5	29.1	0.5	-2.42	-7.1
COc1ccc(NC(=S)Nc2ccc(N)c([N+](=O)[O-])c2)cc1	99.3	89.3	100.1*	5.4	2.48	-30.9
COc1ccc(Nc2c([N+](=O)[O-])ccc3c2=NC2(CCCCC2)N=3)cc1	nt	nt	13.7	-0.2	nt	nt
Cc1ccc(-n2cc(CN(C)Cc3ncc[nH]3)c(-c3cccc(C)c3)n2)cc1	nt	nt	83.4*	-2.9	-0.633	31.7
CCOC(=O)CC(c1ccc([N+](=O)[O-])cc1)n1c(C)ccc1C (stereo unspecified)	nt	nt	3.7	-1.2	1.86	nt
CCc1ccccc1S(=O)(=O)Cc1ccc(C(=O)NCc2ccc3c(c2)OCO3)o1	83.0	87.9	8.1	4.8	nt	nt
O=C(O)CCC(=O)Nc1ccc(Sc2ccc([N+](=O)[O-])cc2)cc1	95.3	105.7	50.5*	7.9	0.196	-50.0
O=c1[nH]nc(Cc2ccc3ccccc3n2)c2ccccc12	75.6	81.5	22.4	3.6	nt	-51.2
Nc1nc2c(nc(SCc3ccccc3Br)n2C2OC(CO)C(O)C2O)c(=O)[nH]1 (stereo unspecified)	nt	nt	-2.6	7.5	-1.25	-50.0
Cc1oc(-c2cc(F)ccc2F)nc1CN1CCN(c2cnccn2)CC1	nt	nt	-4.2	0.8	-0.82	nt
CCN(CC)CCP(=O)(c1ccccc1)c1ccccc1	92.7	97.8	-1.9	1.0	nt	-6.7
CCN(CC)CCN1C(=O)C(=O)/C(=C(/O)c2ccc(OC)cc2)C1c1ccco1 (stereo unspecified)	97.5	99.1	1.3	0.4	1.05	nt
CCc1ccccc1NC(=O)c1ccccc1Sc1ccc([N+](=O)[O-])cc1Cl	52.4	61.8	96.8*	-3.0	nt	-11.1
COc1ccc(C(=O)Nc2sc(C)c(C)c2CN2CC(C)OC(C)C2)cc1 (stereo unspecified)	74.8	79.7	-5.2	3.8	-0.0488	20.6
Cc1ccc(S(=O)(=O)NC(=O)c2ccc(-c3ccc(-c4ccccc4)cc3)o2)c(C)c1	93.7	90.5	-9.4	5.3	2.2	66.7*
COc1ccc(/C=C2/N=C3CCCCCN3C2=O)cc1	nt	nt	4.7	2.3	nt	15.4
CCN(CC)c1ccc(C(=O)NC(=S)Nc2cc(S(=O)(=O)N3CCOCC3)ccc2-n2cncn2)cc1	65.6	94.3	68.2*	-6.3	nt	50.6
COc1ccccc1NC(=S)NCC1CCCO1 (stereo unspecified)	100.1	100.1	-1.6	0.8	-0.443	25.0
Cc1cc(O)c(C(C[N+](=O)[O-])c2ccc(Cl)cc2)c(=O)o1 (stereo unspecified)	101.2	86.7	4.3	-2.0	-0.241	35.1
COc1ccc(/C=C/C(=O)NC(=S)NNC(=O)c2ccco2)cc1	42.9	36.0	99.1*	4.0	0.799	36.8
Cc1ccc(S(=O)(=O)N/N=C\C=C\c2ccccc2)cc1	95.6	90.8	83.4*	6.4	nt	29.6
Cc1ccc2c(c1)cc(CN(CCc1ccccc1)C(=O)N1CCOCC1)c1nnnn12	100.0	89.7	12.8	-0.5	nt	nt
COc1ccc(S(=O)(=O)N(C(=O)c2ccco2)c2cc3sc(=O)oc3c3ccccc23)cc1	93.2	79.7	98.9*	6.0	-0.0907	-3.9
Nc1ccc(N2CCOCC2)cc1C(F)(F)F	nt	nt	-2.2	6.1	0.596	28.2
SMILES	HCT116 PTEN-null	bCat KO growth	L major viab	p97 inhibitor	ROMK mod	Insulin prom inh
O=C(CN1CCN(c2ccccn2)CC1)N(c1ccccc1)c1ccc2ccccc2c1	50.4	50.4	97.1*	-6.1	nt	-177.8
COc1ccc(C(=O)N2CCCN(C)CC2)cc1S(=O)(=O)N1CCCc2ccccc21	91.2	86.6	55.0*	3.1	0.353	-32.3
Cc1cccc(NC(=O)C2CC(=O)NC(Nc3nc4ccccc4s3)=N2)c1 (stereo unspecified)	91.8	98.0	-5.6	0.5	nt	nt
Cc1ccc(C(C)C)c(OCc2ccc(C(=O)N/N=C/c3ccc(O)c(O)c3)cc2)c1	23.0	28.1	100.4*	0.6	-0.0915	-64.7
Brc1ccc(-c2csc3ncnc(-n4nnc5ccccc54)c23)cc1	58.9	68.5	3.3	0.1	-0.494	-20.0
Cc1ccc(C(=O)NC(=S)NCCCN2CCOCC2)cc1	nt	nt	64.6*	0.8	0.0543	nt
COc1ccc(-n2c(-c3ccc(Br)cc3)c[n+]3c2SC(C)C3)cc1 (stereo unspecified)	nt	nt	100.1*	4.7	-1.27	-33.3
Cc1cc(C(N)=O)nn1-c1c(Cl)cc(Cl)cc1Cl	nt	nt	nt	8.3	nt	nt
Cc1ccc(OCc2nnc(SCC(=O)c3ccccc3)n2-c2ccccc2)cc1	74.2	78.9	99.8*	-5.3	-1.77	-37.5
COc1ccccc1Oc1c(C)oc2c(CN3CCN(C)CC3)c(O)ccc2c1=O	95.2	87.1	21.4	-1.3	0.61	-28.6
Cc1cc(CN(C)Cc2ccc(OCC(O)CN(C)Cc3ccccc3)cc2)on1 (stereo unspecified)	nt	nt	87.5*	0.7	2.25	nt
CCCN(C(=O)CCl)C1=CCCCC1	nt	nt	4.9	3.4	-2.02	nt
CCOc1cc(/C=N/NC(=O)C(=O)Nc2cc(Cl)ccc2C)ccc1O	nt	nt	2.0	5.9	-0.384	nt
CCOc1ccc(NC(=S)N(CCCN2CCOCC2)Cc2cn(C)c3ccccc23)cc1	93.7	83.7	59.8*	3.2	-0.737	-31.0
CC(NS(=O)(=O)c1ccc(CCC(=O)NCc2cccnc2)cc1)c1ccccc1 (stereo unspecified)	95.8	92.9	73.6*	-2.6	-0.785	-133.3
CCc1cc2c(COC(=O)c3c(C)noc3C)cc(=O)oc2cc1O	nt	nt	85.5*	0.1	-0.157	nt
Cc1nc([N+](=O)[O-])cn1CC(O)c1ccc(-c2ccccc2)cc1 (stereo unspecified)	nt	nt	nt	0.7	0.0237	nt
O=C(O)COCC(=O)NC1CCN(Cc2ccccc2)CC1	nt	nt	nt	8.3	nt	nt
CCOC(=O)C1=C(N)Oc2ccc3ccccc3c2C1c1cccnc1 (stereo unspecified)	72.5	71.4	98.4*	-1.4	nt	-332.6
CCn1ccnc1CNCc1ccc(OCC(O)CN(C)Cc2ccccc2)cc1 (stereo unspecified)	nt	nt	31.7	-0.5	0.0894	nt
COc1ccc(NCc2nn(CC(=O)c3ccc(Br)cc3)c3[n+]2CCCCC3)cc1	nt	nt	18.4	7.8	-0.147	-22.2
CCOc1ccc(-c2onc(C(F)(F)F)c2-c2cscn2)c(O)c1	86.2	78.9	-2.8	28.5*	0.501	30.0
COc1ccc(-c2nc(NC(=O)c3ccc(OCC(=O)N4CCOCC4)c(OC)c3)sc2C)cc1	78.3	86.2	61.1*	0.7	0.103	25.0
CCCCn1nnc(NC(=O)c2ccc(-c3cccc(Cl)c3)o2)n1	100.7	102.0	50.9*	4.3	nt	0.0
Nc1c(C(=O)Nc2cccc(Cl)c2Cl)sc2nc(-c3cccnc3)ccc12	1.3*	1.5*	-3.9	3.1	nt	-100.0
O=C(O)/C=C/C(=O)Nc1ccc(OCc2ccccc2)cc1	nt	nt	nt	6.6	-0.644	nt
COCCCNCCOc1ccccc1-c1ccccc1	78.5	82.9	47.3	-7.9	-0.122	-16.7

High-throughput results: PubChem BioAssay, several laboratories
